Values joined by “and” are separate entries in the source; they are usually repeats but may differ in a detail not shown here. Identical values can stand only once. About 2,000 (36%) of roughly 5,500 compounds were called active. Inconclusive results (about 18%) are left out. Cut-off read from the data, not from the text of the source: active = normalized growth mostly below about 0.91 (no sharp cut-off); inconclusive = no clear call, values can overlap the other calls; inactive = mostly above about 0.92. This is one part of the list.
Experiment: chemical genetic growth profiling, strain panel (AID 1159580);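 note: tested at 20 µM; growth read once vehicle control cultures reached saturation at 30 °C; 1 = growth at the plate median or of vehicle wells; lower values mean less growth of the strain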
Settings: S. cerevisiae deletion strains, growth OD

Measured: normalized growth

COc1cc2c(cc1OC)C(=O)C(CC1CCN(Cc3ccccc3)CC1)C2 (stereo not given)
0.657 (active) and 1.01 (inactive): locus YJL095W, strain BCK1, stronger effect = lower value
inactive: locus YAL013W, strain DEP1, stronger effect = lower value 0.953 | locus YAL021C, strain ccr4, stronger effect = lower value 0.942 | locus YAL030W, strain snc1, stronger effect = lower value 1.01 | locus YBL061C, strain skt5, stronger effect = lower value 0.974 | locus YBR009C, strain hhf1, stronger effect = lower value 0.975 | locus YBR021W, strain FUR4, stronger effect = lower value 1.03 | locus YBR023C, strain chs3, stronger effect = lower value 0.988 | locus YBR171W, strain sec66, stronger effect = lower value 1.03 | locus YBR229C, strain ROT2, stronger effect = lower value 1.01 | locus YBR279W, strain paf1, stronger effect = lower value 0.972 | locus YCL011C, strain gbp2, stronger effect = lower value 0.978 | locus YCL016C, strain dcc1, stronger effect = lower value 0.986 | locus YCL029C, strain bik1, stronger effect = lower value 0.989 | locus YCL061C, strain MRC1, stronger effect = lower value 0.967 | locus YCL069W, strain vba3, stronger effect = lower value 1.02 | locus YCR088W, strain abp1, stronger effect = lower value 1.01 | locus YDL005C, strain med2, stronger effect = lower value 1.03 | locus YDL035C, strain GPR1, stronger effect = lower value 0.869 | locus YDL040C, strain nat1, stronger effect = lower value 0.981 | locus YDL101C, strain DUN1, stronger effect = lower value 0.948 | locus YDL185W, strain tfp1, stronger effect = lower value 0.998 | locus YDL192W, strain arf1, stronger effect = lower value 0.926 | locus YDR001C, strain nth1, stronger effect = lower value 1.02 | locus YDR069C, strain doa4, stronger effect = lower value 0.935 | locus YDR150W, strain NUM1, stronger effect = lower value 0.977 | locus YDR159W, strain sac3, stronger effect = lower value 0.953 | locus YDR195W, strain ref2 1.08 | locus YDR297W, strain sur2, stronger effect = lower value 0.989 | locus YDR334W, strain swr1, stronger effect = lower value 1.02 | locus YDR335W, strain msn5, stronger effect = lower value 0.999 | locus YDR388W, stronger effect = lower value 0.998 | locus YDR392W, strain spt3, stronger effect = lower value 1.09 | locus YEL003W, strain gim4, stronger effect = lower value 0.988 | locus YEL037C, strain rad23, stronger effect = lower value 1.02 | locus YEL061C, strain CIN8 (second series), stronger effect = lower value 1.04 | locus YEL061C, strain CIN8, stronger effect = lower value 1.06 | locus YER015W, strain faa2, stronger effect = lower value 0.947 | locus YER016W, strain bim1, stronger effect = lower value 1 | locus YER110C, stronger effect = lower value 0.992 | locus YER111C, strain swi4, stronger effect = lower value 1.02 | locus YER155C, strain BEM2 (second series), stronger effect = lower value 1.02 | locus YER155C, strain BEM2, stronger effect = lower value 1.01 | locus YFR010W, strain ubp6, stronger effect = lower value 1.03 | locus YGL078C, strain dbp3, stronger effect = lower value 0.976 | locus YGL086W, strain mad1, stronger effect = lower value 0.954 | locus YGL167C, strain pmr1, stronger effect = lower value 0.961 | locus YGL173C, strain kem1, stronger effect = lower value 1.01 | locus YGL227W, strain vid30, stronger effect = lower value 1.06 | locus YGL240W, strain doc1, stronger effect = lower value 0.994 | locus YHR013C, strain ard1, stronger effect = lower value 0.955 | locus YHR027C, strain rpn1, stronger effect = lower value 0.99 | locus YHR030C, strain SLT2, stronger effect = lower value 0.94 and 0.973 | locus YHR079C, strain IRE1 (second series), stronger effect = lower value 0.951 | locus YHR079C, strain IRE1, stronger effect = lower value 0.949 | locus YHR094C, strain hxt1, stronger effect = lower value 1 | locus YHR142W, strain chs7, stronger effect = lower value 0.919 | locus YHR200W, strain rpn10, stronger effect = lower value 0.973 | locus YIL066C, strain RNR3, stronger effect = lower value 0.896 | locus YIL073C, strain SPO22, stronger effect = lower value 0.904 | locus YIL125W, strain kgd1, stronger effect = lower value 1.01 | locus YIR030C, strain dcg1, stronger effect = lower value 0.985 | locus YJL092W, strain hpr5, stronger effect = lower value 1.02 | locus YJL095W, strain BCK1 (second series), stronger effect = lower value 0.994 | locus YJL115W, strain asf1, stronger effect = lower value 1.02 | locus YJL129C, strain trk1, stronger effect = lower value 0.896 | locus YJL134W, strain LCB3, stronger effect = lower value 0.996 | locus YJL154C, strain vps35, stronger effect = lower value 1.01 | locus YJL164C, strain tpk1, stronger effect = lower value 1 | locus YJL166W, strain qcr8, stronger effect = lower value 0.931 | locus YJL168C, strain set2, stronger effect = lower value 0.998 | locus YJL187C, strain SWE1, stronger effect = lower value 0.975 | locus YJR043C, strain POL32, stronger effect = lower value 0.872
active: locus YAL026C, strain drs2, stronger effect = lower value 0.606 | locus YDL074C, strain BRE1, stronger effect = lower value 0.734 | locus YDL134C, strain PPH21, stronger effect = lower value 0.798 | locus YDR101C, strain arx1, stronger effect = lower value 0.904 | locus YDR137W, strain rgp1, stronger effect = lower value 0.627 | locus YDR162C, strain NBP2, stronger effect = lower value 0.807 | locus YDR318W, strain mcm21, stronger effect = lower value 0.913 | locus YDR502C, strain sam2, stronger effect = lower value 0.834 | locus YER167W, strain BCK2, stronger effect = lower value 0.829 | locus YGL248W, strain PDE1, stronger effect = lower value 0.818 | locus YGL253W, strain hxk2, stronger effect = lower value 0.891 | locus YGR078C, strain PAC10, stronger effect = lower value 0.821 | locus YGR135W, strain pre9, stronger effect = lower value 0.787 | locus YGR229C, strain SMI1, stronger effect = lower value 0.523 | locus YGR252W, strain gcn5, stronger effect = lower value 0.742 | locus YHR129C, strain ARP1, stronger effect = lower value 0.876 | locus YJL187C, strain SWE1 (second series), stronger effect = lower value 0.849

Reference: PubChem BioAssay AID1159580 (chemical genetic matrix, 2015)
